Laboratory results: ChEMBL document CHEMBL1157539, “Thousands of chemical starting points for antimalarial lead identification” (Nature, 2010)

Columns and labels:
Assay type in all cases: functional
Plasmodium falciparum [1] = test: GSK_TCMDC: Inhibition of Plasmodium falciparum 3D7 in whole red blood cells, using parasite LDH activity as an index of growth. Test compounds present at 2uM
Plasmodium falciparum [2] = test: GSK_TCMDC: Inhibition of Plasmodium falciparum Dd2 in whole red blood cells, using parasite LDH activity as an index of growth. Test compounds present at 2uM
HepG2 = test: GSK_TCMDC: Percent inhibition of human HepG2 cell line. Test compounds present at 10uM.

SMILES	Inhibition (Plasmodium falciparum [1])	Inhibition (Plasmodium falciparum [2])	Inhibition (HepG2)
CCc1cn2c3c(cc(C(=O)N[C@@H](Cc4ccccc4)[C@H](O)CNC4CCCCC4)cc13)N(C)S(=O)(=O)C2.O=CO	99%	99%	20%
Br.CCCC1N=C(N)N=C(N)N1c1ccc(CC)cc1 (configuration not stated)	94%	4%	11%
O=C(Nc1cccc(C(F)(F)F)c1)c1cccc2nc(C(F)(F)F)[nH]c12	100%	98%	81%
Nc1ncc(-c2ccsc2)cc1-c1nc2ccccc2[nH]1	99%	8%	33%
O=C(CC1SC(N2N=C(c3cccs3)CC2c2ccccc2)=NC1=O)Nc1ccccc1F (configuration not stated)	87%	76%	9%
COc1ccc(-n2ccnc2SCC(=O)Nc2cc(C(F)(F)F)ccc2Cl)c(OC)c1	98%	76%	0%
COc1ccc2ccc(F)c(CCN3CCC(NCc4cc5c(cn4)OCCO5)CC3)c2n1.Cl	96%	36%	15%
CCN(CC)CCN(Cc1ccc(-c2ccc(C(F)(F)F)cc2)cc1)C(=O)Cn1c(CCc2cccc(F)c2F)nc(=O)c2ccc(C)cc21.O=C(O)C(O)C(O)C(=O)O	99%	58%	39%
COc1ccc2nccc([C@@H](O)CN3CCC(NC[C@H](Cc4ccccc4)NC(=O)OC(C)(C)C)CC3)c2c1.O=C(O)C(=O)O	98%	86%	18%
NCc1ccc(CNCc2cccc(-c3ccc(-c4nc5ccccc5[nH]4)cc3)c2)cc1.O=C(O)C(F)(F)F	100%	58%	10%
Fc1cccc(COc2ccc(Nc3ncnc4sc(C#CC5CCCCN5)cc34)cc2Cl)c1.O=C(O)C(F)(F)F (configuration not stated)	100%	100%	30%
COC(=O)c1ccc(CCC(C)NCC(O)c2cccc(Cl)c2)cc1.Cl (configuration not stated)	100%	94%	0%
Cc1cc(=NN=CC=Cc2ccccc2)c2ccccc2[nH]1	100%	69%	19%
O=C(Nc1cc(C(F)(F)F)ccc1-n1cncn1)C1(c2ccccc2)CC1	100%	100%	11%
CCCC(=O)c1cnc2cc(O)ccc2c1Nc1ccccc1C	99%	93%	14%
O=C(NC1CCN(CC2(c3ccccc3)CCCC2)CC1)c1n[nH]cc1Cl	83%	87%	0%
Cc1cccc2nc(-c3ccc(-c4ccc(CNCCCN5CCCC5=O)cc4)s3)[nH]c12.O=C(O)C(F)(F)F	100%	43%	17%
CCOc1ccc(C(=O)Nc2cc(Br)c3c(c2)CNCC3)cc1C#N.Cl	97%	32%	17%
O=C(c1cc2nc3c(c(C(F)(F)F)n2n1)CCc1ccccc1-3)N1CCN2CCCC2C1 (configuration not stated)	94%	3%	0%
O=C(/C=C/c1ccc(Cl)c(Cl)c1)N1CCC(CCN2CCC(c3c[nH]c4ccncc34)CC2)CC1	100%	70%	13%
CN1CCN(c2cccc(NC(=O)c3ccc(-c4ccc(C#N)cc4)cc3)c2)CC1	84%	7%	31%
Cc1[nH]c2ccc(-c3ccccc3)cc2c(=O)c1Br	97%	97%	0%
COc1cc(NC(=O)c2ccc3oc4ccccc4c3c2)ccc1OCCN1CCCCC1.Cl	89%	11%	12%
Cc1cc(C)c(C)c(S(=O)(=O)N2CCCCC(c3ccc(F)c(F)c3)=N2)c1C	86%	60%	5%
COc1ccc2ncc(F)c([C@H](O)CN3CCC(NCc4ccc5c(c4)NC(=O)CS5)CC3)c2c1.Cl	100%	98%	7%
O=C(O)/C=C/c1cccc(F)c1F	96%	1%	58%
C=CCn1c(SCC(=O)Nc2cc(Cl)ccc2Cl)nc2sc(C)cc2c1=O	97%	96%	8%
COc1cc(C(=O)NCCCN2CCN(c3cccc(Cl)c3)CC2)ccc1-c1nc2cc(Cl)c(F)cc2[nH]1	100%	81%	15%
Cl.O=S(=O)(c1ccc2ccccc2c1)N1CCCN(Cc2ccc(OCCCN3CCCCC3)cc2)CC1	98%	11%	43%
